Bioassay records: PubChem, National Center for Advancing Translational Sciences (NCATS)
Hits are enriched below; roughly 2.6% of the tested compounds scored in any of these assays.
mTORC1 inh: reduces mTORC1 signaling in Tsc2 and p53 null MEF cells. Tsc2-/- p53-/- MEF, phospho-rpS6 immunofluorescence/PI, 24 h. Potency, µM (titrated, usually from 38.3 µM), inactives show at the top dose activity change, negative = inhibition, most hits filed as inhibitors. 44,000 tested, 0.78% active. AID 493208;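 further: potency means the concentration at half of the fitted maximal effect; plate controls were DMSO for no effect and rapamycin for full effect; nearly all actives have a fitted effect of over 50% in size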
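Read-out: phospho-S6 Alexa-488 intensity over PI intensity per well, scored as % active cells using thresholds from rapamycin (7.5 nM) and DMSO controls. Tsc2-/-, p53-/- MEFs exposed to compound for 24 h; PI cell count recorded as viability.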
GALC G270D up: raises human GALC G270D mutant activity in cells; P54803; 145M-Twi-hGALC-G270D cells (Twitcher mouse brain line with human GALC G270D), HMU-beta-Gal fluorescence, 48 h; Potency, µM (titrated, usually from 57.5 µM), usual class: activators; 45,000 tested, 0.1% active; AID 1159614; further: potency means the concentration at half of the fitted maximal effect; 0% is about no effect; nearly all actives have a fitted effect of over 65% in size
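Brain-derived Twitcher mouse 145M-Twi cells stably expressing human GALC-G270D or wild-type GALC, treated live, then residual GALC activity read by fluorescence of HMU-b-Gal substrate (0.1 mM final) in citrate-phosphate buffer pH 5.2 with sodium taurocholate. Signal increase indicates enhancement.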
S16 F2sN tox: cytotoxicity in S16 Pmp22-F2sN Schwann cells | 43,000 tested, 0.48% active | Potency, µM (series often up to 57.5 µM), inactives show at the highest dose activity change, negative = cytotoxicity, usual class: cytotoxic | S16 Pmp22-F2sN Schwann cells viability, CellTiter-Glo, 24 h; further: potency means the concentration at half of the fitted maximal effect; on the % scale 0 is the no-effect control and ±100 the full control effect; nearly all actives have a fitted effect of over 65% in size
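Viability was measured by CellTiter-Glo luminescence (15 min, room temperature). This followed 24 h at 37 °C of compound exposure (23 nL pin transfer) in S16 Pmp22-F2sN Schwann cells, 500-1,000 per well.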
SKOV3 invasion: inhibitors of ovarian cancer cell adhesion and invasion in omental model; Potency, µM (top dose mostly 45.8 µM), inactives show at the top dose activity change, negative = inhibition, actives largely listed as inhibitors; AID 1963576; SKOV3ip1-GFP adhesion/invasion on 3D omental model, fluorescence; 46,000 tested, 0.1% active;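 further: potency means the concentration at half of the fitted maximal effect; plate controls were DMSO wells for no effect and tomatine positive control wells for full effect; nearly all actives have a fitted effect of over 65% in size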
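A 3D layer of primary human omental fibroblasts, mesothelial cells, fibronectin and collagen I, grown 48 hr, received SKOV3ip1-GFP cells in serum-free medium plus compounds at 0.36-46 umol/L. After 2 hr RT and 16 hr 37 C, fixed adherent GFP cells were counted; normalized to DMSO and tomatine.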
PMP22 txn: modulates PMP22 transcription in S16 Schwann cells. S16 Pmp22-F2sN Schwann cells, FLuc/NLuc coincidence luminescence, 24 h. Potency, µM (titrated, usually from 57.5 µM), without a hit: at the top dose activity change, negative = inhibition, hits mostly inhibitors. 43,000 tested, 2% active; active means clear falling dose curves in both reporters; inconclusive means both reporters move, but less clearly or upward; inactive means either reporter flat; the % is the NLuc reporter signal; further: potency means the concentration at half of the fitted maximal effect; on the % scale 0 is the no-effect control and ±100 the full control effect
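qHTS, 1536-well. Cells seeded, compounds added by pin tool, 24 h 37C. Nano-Glo reagent 1 (lysis/FLuc), 10 min RT, read; Stop&Glo, 10 min RT, read NLuc.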
NLuc saturating: NanoLuc enzyme inhibition artifact for PMP22 screen; shares compounds with PMP22 txn; Secreted NLuc enzyme (filtered S16 cell medium), Nano-Glo luminescence; 690 tested, 4% active; AID 1508638; Potency, µM (highest dose often 57.5 µM), inactives show at the highest dose activity change, negative = inhibition, usual class: inhibitors; further: potency means the concentration at half of the fitted maximal effect; on the % scale 0 is the no-effect control and ±100 the full control effect
NLuc Km ctr: counter-screen for PMP22 expression modulators: NanoLuc inhibition at Km | shares compounds with PMP22 txn | secreted NLuc enzyme, coelenterazine luminescence, Km conditions | Potency, µM (highest dose often 57.5 µM), inactives show at the highest dose activity change, negative = inhibition, usual class: inhibitors | 690 tested, 5% active | AID 1508639; further: potency means the concentration at half of the fitted maximal effect; on the % scale 0 is the no-effect control and ±100 the full control effect
FLuc ctr PMP22: inhibits firefly luciferase, PMP22 counter-screen. Potency, µM (doses to about 57.5 µM), inactives show at the highest dose activity, negative = inhibition, most hits filed as inhibitors. 690 tested, under 10 active. shares compounds with PMP22 txn. AID 1508640. purified P. pyralis FLuc, luminescence, 10 min; further: % of control where 0% means no effect
Target sequence (P08659 whole entry, looked up): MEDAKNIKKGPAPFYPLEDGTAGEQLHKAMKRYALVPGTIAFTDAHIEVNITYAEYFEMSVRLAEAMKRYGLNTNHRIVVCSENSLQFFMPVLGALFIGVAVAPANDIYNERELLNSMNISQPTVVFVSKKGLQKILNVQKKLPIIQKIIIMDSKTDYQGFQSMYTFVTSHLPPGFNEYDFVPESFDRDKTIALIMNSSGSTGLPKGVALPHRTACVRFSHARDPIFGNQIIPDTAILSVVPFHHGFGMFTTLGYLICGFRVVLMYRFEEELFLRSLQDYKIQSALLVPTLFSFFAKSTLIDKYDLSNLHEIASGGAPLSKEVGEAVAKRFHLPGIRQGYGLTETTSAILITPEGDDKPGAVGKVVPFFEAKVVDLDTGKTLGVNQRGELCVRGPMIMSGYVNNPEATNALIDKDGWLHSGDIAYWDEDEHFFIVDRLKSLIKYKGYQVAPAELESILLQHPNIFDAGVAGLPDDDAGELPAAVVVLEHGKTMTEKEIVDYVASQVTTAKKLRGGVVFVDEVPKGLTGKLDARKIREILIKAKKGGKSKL
S16 F2sN tox cnf: confirmation of cytotoxicity in S16 Pmp22-F2sN Schwann cells (luciferase reporters placed in the Pmp22 gene) | S16 Schwann cells viability, CellTiter-Glo ATP luminescence, 24 h | 690 tested, 7% active | Potency, µM (highest dose often 57.5 µM), for inactives: at the top dose activity change, negative = viability loss, most hits filed as cytotoxic | shares compounds with PMP22 txn; further: potency means the concentration at half of the fitted maximal effect; on the % scale 0 is the no-effect control and ±100 the full control effect
PMP22 txn conf: confirmation of modulators of PMP22 gene transcription in S16 cells; S16 Schwann cells Pmp22-F2sN, dual luciferase, 24 h; shares compounds with PMP22 txn; Potency, µM (doses to about 57.5 µM), for inactives: at the top dose activity change, negative = inhibition, actives largely listed as inhibitors; 690 tested, 22% active; AID 1508646; active means clear falling dose curves in both reporters; inconclusive means both reporters move, but less clearly or upward; inactive means either reporter flat; the % is the FLuc reporter signal; further: potency means the concentration at half of the fitted maximal effect
PMP22 prot conf: confirmation of modulators of rat PMP22 protein expression. 95 tested, under 10 active. Potency, µM (series often up to 27.9 µM), for inactives: at the top dose activity change, negative = inhibition, actives largely listed as inhibitors. shares compounds with PMP22 txn. AID 1508647. S16 Schwann cells Pmp22-HiBiT, luminescence, 48 h
Target sequence (P25094 whole entry, looked up): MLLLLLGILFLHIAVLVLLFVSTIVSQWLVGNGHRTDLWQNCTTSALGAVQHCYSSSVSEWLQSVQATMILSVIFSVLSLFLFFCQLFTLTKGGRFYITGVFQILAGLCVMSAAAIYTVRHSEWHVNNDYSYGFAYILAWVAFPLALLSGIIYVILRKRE
Active calls of the source: *; i = inactive; ? = inconclusive; · = no result shown. Unless noted, the call rests on the fitted dose curve; in most records, active means well fitted curve in the direction sought with a large enough effect; inconclusive means small, poorly fitted or top-dose-only effect, or another doubt; inactive means no such curve, though single readings can be large; an effect the other way counts as inactive or inconclusive.

SMILES	mTORC1 inh	GALC G270D up	S16 F2sN tox	SKOV3 invasion	PMP22 txn	NLuc saturating	NLuc Km ctr	FLuc ctr PMP22	S16 F2sN tox cnf	PMP22 txn conf	others
O=C(CCS(=O)(=O)c1nc(-c2ccc3c(c2)OCO3)cc(C(F)(F)F)n1)Nc1ccc(Br)cc1	?	i	?	i	?	·	·	·	·	·
Cc1cc(=O)n2nc(N3CCC(C(=O)Nc4ccc(Br)cc4F)CC3)sc2n1	-17.5%	i	17.7%	-5.7%	-17.2%	·	·	·	·	·
CCOCCCn1c(=N)c(C(=O)NCC2CCCO2)cc2c(=O)n3cccc(C)c3nc21 (centres undefined)	-4.7%	i	-6.7%	-1.8%	16.3µM*	-5.4%	-1.7%	4.7%	2.6%	?
O=C(Cn1ncc2c([nH]c3ccccc32)c1=O)Nc1cccc(C(F)(F)F)c1	0.8%	i	-19.7%	-1.4%	20µM*	-8.1%	4.0%	5.6%	-10.0%	-56.0%
O=C(NCCc1csc(-c2ccc(F)cc2)n1)c1c(F)cccc1Cl	-8.2%	i	5.4%	-4.3%	?	?	?	?	-8.9%	28.6%
CCOC(=O)Cc1c(C)nc2c(-c3ccc(OC)c(OC)c3)c(C)nn2c1C	7.4%	i	?	-7.5%	13.5µM*	·	·	·	·	·
CC1=Nc2cc(C(=O)NC3CCCCC3)ccc2Sc2ccc(Cl)cc21	?	i	-5.9%	-5.3%	6.05µM*	-4.2%	0.4%	2.4%	-4.9%	8.68µM*
COc1ccc(Cl)cc1NC(=O)CCS(=O)(=O)c1nc(-c2cccs2)cc(C(F)(F)F)n1	0.7%	i	?	?	10µM*	?	?	2.8%	?	8.85µM*
O=C(Nc1ccc(Br)cc1F)N1CC=C(c2c[nH]c3ccccc23)CC1	-0.1%	i	-10.1%	i	?	-12.6%	?	-11.8%	10.0%	-17.4%
COc1ccc(Cl)cc1NC(=O)CCCS(=O)(=O)c1nc(-c2ccc(OC)c(OC)c2)cc(C(F)(F)F)n1	13.1µM*	i	?	?	5.04µM*	-13.0%	1.3%	2.5%	?	9.27µM*	PMP22 prot conf=34.4%
CCOCCCNC(=O)c1ccc(-n2c(-c3ccccc3)cc3c2CCC(C)C3)cc1 (centres undefined)	?	i	-2.9%	-1.6%	17.9µM*	-7.3%	0.2%	-7.8%	3.5%	?	PMP22 prot conf=4.6%
O=C(Cn1c(-c2cccs2)cc2ccccc21)NCCCN1CCN(c2ccc(F)cc2)CC1	?	i	-10.4%	13.0%	10µM*	-10.1%	-2.8%	4.5%	?	?	PMP22 prot conf=?
Cc1oc(-c2cccc(Cl)c2)nc1CN1CCC(C(=O)NCCCN2CCN(c3cccc(Cl)c3)CC2)CC1	0.1%	i	?	0.6%	11.9µM*	?	?	3.6%	27.3µM*	?
CCc1cnn2c(NCc3ccc[n+]([O-])c3)cc(N3CCCC[C@@H]3CCO)nc12	·	·	·	-2.2%	·	·	·	·	·	·
CCC(=O)C1=C(c2cccc([N+](=O)[O-])c2)N(C(=O)CC)n2c(nnc2C2CCCCC2)S1	-3.0%	i	?	?	8.43µM*	-7.4%	4.2%	7.2%	-23.2%	10.9µM*	PMP22 prot conf=?
O=C(CCS(=O)(=O)c1nc(-c2ccc3c(c2)OCO3)cc(C(F)(F)F)n1)Nc1ccccc1F	-2.3%	i	11.8%	?	?	·	·	·	·	·
CCCC1=Nc2cc(C(=O)NC3CCCC3)ccc2Sc2ccc(C)cc21	-9.9%	i	1.8%	-7.7%	3.65µM*	-7.7%	-1.1%	8.5%	-2.4%	4.44µM*
Nc1ncnc2c1c(-c1cccc(OCc3ccccc3)c1)cn2C1CC(CN2CCCC2)C1 (centres undefined)	·	·	·	-18.1%	·	·	·	·	·	·
O=C(Cn1c(-c2cccs2)cc2cc(F)ccc21)NCCCN1CCN(c2ccccc2F)CC1	?	i	?	-19.1%	?	·	·	·	·	·	PMP22 prot conf=?
CCCC1=Nc2cc(C(=O)NC3CCCCC3)ccc2Sc2ccc(C)cc21	-2.5%	i	-34.2%	-7.5%	0.897µM*	-9.7%	3.0%	-8.2%	0.9%	2.89µM*	PMP22 prot conf=?
CCOC(=O)c1ccccc1NC(=O)C1CCN(c2ncnc3c2nc2n3CCCCC2)CC1	-4.3%	i	0.7%	i	?	·	·	·	·	·
CCc1ccccc1NC(=O)Cn1nc(CC)n2c(cc3sccc32)c1=O	-5.2%	i	5.0%	12.1%	-41.5%	-6.5%	-6.6%	9.9%	8.7%	?
CCOC(=O)N1CCC(n2c(=O)[nH]c3cc(Cl)ccc32)CC1	·	i	·	·	·	·	·	·	·	·
Cn1cnc(-c2cc3nccc(Oc4ccc(NC(=S)NC(=O)Cc5ccccc5)cc4F)c3s2)c1	·	·	·	7.6%	·	·	·	·	·	·
CC(O)=C(C#N)C(=O)Nc1ccc(C(F)(F)F)cc1	·	·	·	3.1%	·	·	·	·	·	·
O=C(Nc1nc2ccc(F)cc2s1)c1nc(S(=O)(=O)Cc2ccccc2)ncc1Cl	-8.5%	i	6.31µM*	?	6.23µM*	·	·	·	·	·
